MOR-DOR ag: agonists of human mu-delta opioid receptor heterodimerization | P35372+P41143 | cells, OPRM1-OPRD1 heterodimerization, luminescence | activation, % at 9.3 µM | actives 0.3% (n = 340,000) | AID 504326;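 further: 0% = vehicle-treated cells and 100% = reference agonist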
Target sequence (P35372 whole entry, looked up): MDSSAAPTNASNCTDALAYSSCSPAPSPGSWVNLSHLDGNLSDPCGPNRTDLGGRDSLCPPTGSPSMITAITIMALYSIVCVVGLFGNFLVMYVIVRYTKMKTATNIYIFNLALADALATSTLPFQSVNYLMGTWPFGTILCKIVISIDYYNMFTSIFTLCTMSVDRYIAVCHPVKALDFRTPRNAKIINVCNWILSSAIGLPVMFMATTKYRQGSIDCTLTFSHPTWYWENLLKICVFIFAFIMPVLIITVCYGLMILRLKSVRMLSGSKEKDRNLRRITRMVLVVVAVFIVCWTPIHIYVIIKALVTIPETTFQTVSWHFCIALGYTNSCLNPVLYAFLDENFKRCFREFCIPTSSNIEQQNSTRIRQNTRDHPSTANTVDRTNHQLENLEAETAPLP
Target sequence (P41143 whole entry, looked up): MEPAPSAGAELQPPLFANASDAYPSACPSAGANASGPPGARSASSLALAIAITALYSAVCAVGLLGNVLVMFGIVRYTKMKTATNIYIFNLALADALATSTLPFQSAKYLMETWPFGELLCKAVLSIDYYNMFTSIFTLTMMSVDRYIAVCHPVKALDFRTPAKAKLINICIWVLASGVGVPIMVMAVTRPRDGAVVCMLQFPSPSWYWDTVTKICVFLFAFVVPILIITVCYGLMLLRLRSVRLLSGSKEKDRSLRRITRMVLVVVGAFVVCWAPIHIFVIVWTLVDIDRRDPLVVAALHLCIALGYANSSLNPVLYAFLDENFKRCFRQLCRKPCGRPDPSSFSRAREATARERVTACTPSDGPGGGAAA
MOR-DOR inv ag: inverse agonists of human mu-delta opioid receptor heterodimerization; P35372+P41143; cell-based MOR-DOR heterodimer luminescence, inverse agonism; inhibition, % at 9.3 µM; actives 0.21% (n = 340,000); AID 504357; in the data active means inhibition above about 22%, passing the limit was not always enough;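 further: 0% = cells with DMSO and 100% = wells without cells with DMSO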
HTR5A ag ctr: counter-screen for OPRM1-OPRD1 agonists: human HTR5A agonism. activation, % at 9.3 µM. P47898. AID 504692. actives 0.61% (n = 340,000). HTR5A agonist assay, luminescence, cell-based; in the data active means activation mostly above about 9.5%, no sharp cut-off; inactive means mostly below about 7.6%;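 further: 0% = cells with vehicle only and 100% = reference agonist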
HTR5A inv ag: counter-screen for OPRM1-OPRD1 inverse agonists: human HTR5A inverse agonism; inhibition, % at 9.3 µM; AID 504634; P47898; actives 0.083% (n = 340,000); HTR5A cell line, luminescence; in the data active means inhibition mostly above about 23%, no sharp cut-off; inactive means mostly below about 18%;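 further: 0% = cells with DMSO and 100% = no-cell wells with DMSO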
OPRM1-D1 ag cf: OPRM1-OPRD1 heterodimer agonism, confirmation; cells, MOR-DOR heterodimerization, luminescence complementation; shares compounds with MOR-DOR ag; AID 504904; actives 45% (n = 830); activation, % at 9.3 µM;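 further: 0% = vehicle-treated cells and 100% = reference agonist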
HTR5A ag ctr2: activates human HTR5A in OPRM1-OPRD1 agonist counter-screen; shares compounds with MOR-DOR ag; HTR5A agonist counterscreen, cell luminescence; activation, % at 9.3 µM; actives 8% (n = 830); in the data active means activation above about 17%;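 further: 0% = vehicle-treated cells and 100% = reference agonist response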
An asterisk follows results filed as active; i = inactive; nt = no result given. A selection: hits, their analogues and other compounds. The true share with any hit is near 1.1%. Unless noted, no stated cut-off is given here; in the data, active means activation above about 18%; inactive means the rest.

SMILES	MOR-DOR ag	MOR-DOR inv ag	HTR5A ag ctr	HTR5A inv ag	OPRM1-D1 ag cf	HTR5A ag ctr2
O=C(NNc1cc(Cl)cc(Cl)c1)c1cccs1	-4.6	23.3	-0.7	4.0	nt	nt
CCN1CCN(c2ccc([N+](=O)[O-])c(Sc3nc4ccccc4[nH]3)c2)CC1	76.0*	-456.6	-3.6	9.7	69.0*	-3.0
COc1ccc(C(CNC(=O)c2cccc(NS(=O)(=O)c3ccc(Br)cc3)c2)N(C)C)cc1 (stereo not given)	73.8*	-383.7	-5.5	13.5	12.0	4.1
Cc1nc2cc(NC(=O)c3ccc([N+](=O)[O-])s3)ccc2s1	29.8*	-161.1	9.0	-17.9	1.5	5.7
COc1ccc(-c2csc(N(CCCN(C)C)C(=O)c3cccs3)n2)cc1	26.4*	-131.5	4.2	-10.9	42.7*	-1.3
COC(=O)CSc1nnc(-c2sc3cc(OC)ccc3c2Cl)n1C	18.5*	-85.3	-3.1	-9.6	1.0	2.7
CC(=O)N1c2c(cc(Br)cc2S(=O)(=O)N2CCN(c3ccccn3)CC2)CC1C (stereo not given)	-1.9	10.2	4.3	-4.7	nt	nt
O=C1NC(c2ccc(-c3ccccc3[N+](=O)[O-])o2)C(C(=O)c2ccccc2)C(O)(C(F)(F)F)N1 (stereo not given)	10.2	-63.7	2.9	-14.9	nt	nt
Cc1noc(C)c1S(=O)(=O)N1CCN(c2ccccc2Cl)CC1	-1.2	7.5	3.4	-1.1	nt	nt
Cc1cc(OCc2cc(C(=O)N(C)C3CCOC3)no2)cc(C)c1Cl (stereo not given)	0.7	-3.7	5.0	-11.4	nt	nt
CCN(CC)C(=O)[C@H]1C[C@H](CC(=O)NC(C)(C)C)C(=O)N2CCc3c([nH]c4cc(CCC(=O)N(C)C)ccc34)[C@]12C	-4.0	19.5	0.6	-1.9	nt	nt
COc1ccc(CN2CCC(n3nccc3NC(=O)CCc3ccccc3)CC2)c(C)c1C	23.2*	-117.2	-1.2	-2.0	3.8	-1.6
COc1ccc(-c2nonc2NC(=O)c2ccco2)cc1OC	-1.6	8.0	-3.6	7.7	nt	nt
COc1ccc(-c2nc(CN3CCC(C(=O)NC4CCCC4)CC3)c(C)o2)cc1OC	110.0*	i	-0.1	0.5	18.2*	1.1
CC1CCN(S(=O)(=O)N2CCC(C(=O)NCc3cccnc3)CC2)CC1	1.9	-9.6	0.7	-2.0	nt	nt
O=C1NCN(c2ccccc2)C12CCN(CCCC(c1ccc(F)cc1)c1ccc(F)cc1)CC2	30.8*	-166.3	6.2	-22.1	-0.3	5.1
Cc1ccc(-n2[nH]c(C)c(C=Nc3ccc4[nH]c(=O)[nH]c4c3)c2=O)cc1	5.6	-33.8	1.3	-3.5	nt	nt
CC1(NC(=O)CC(c2ccccc2)(c2ccccc2)c2ccccc2)CCN(CCCc2ccccc2)C1=O (stereo not given)	237.0*	i	2.6	17.6	193.2*	-2.0
CCCc1nc(SCC(=O)NNC(=O)c2ccc(OC)cc2)c2ccccc2n1	-2.6	13.4	-0.7	1.9	nt	nt
Cc1cc(C(=O)NCC(c2ccco2)N(C)C)ccc1[N+](=O)[O-] (stereo not given)	34.4*	-214.4	2.3	-5.3	25.6*	2.2
Cc1ccc(-n2c([S-])c(C(=O)Nc3ccc(OC(F)F)cc3)[n+]3ccc(C(=O)NCCO)cc23)cc1C	18.6*	-93.1	-2.2	19.5	0.4	3.4
Cc1ccc(NS(=O)(=O)c2cccc(C(=O)NCC(c3ccco3)N3CCCCC3)c2)cc1 (stereo not given)	-0.4	2.3	7.5	10.6	nt	nt
Cc1c2cnn(CC(=O)Nc3c(F)c(F)cc(F)c3F)c(=O)c2c(C)n1Cc1ccccc1F	34.7*	-177.8	5.0	-14.2	34.2*	30.7*
COc1ccc(C(CNC(=O)c2cccc(NS(=O)(=O)c3ccccc3)c2)N(C)C)cc1 (stereo not given)	45.9*	-246.3	2.3	-11.2	28.6*	1.5
COc1cccc(-c2nn(-c3ccccc3)cc2CN(C)C(C)c2ccncn2)c1 (stereo not given)	24.7*	-161.5	6.7	-16.6	-2.2	-1.8
O=C1c2ccccc2C(=O)N1CCOc1ccccc1Cl	-2.2	11.6	-2.0	-4.9	nt	nt
CN(CC(=O)Nc1ccc(F)c(F)c1F)C(=O)c1ccc2c(c1)NC(=O)CS2	1.0	-4.1	10.9	-26.5	nt	nt
CCN(c1nc(N)c(C(=O)N=C(N)N)nc1Cl)C(C)C	51.0*	-282.3	2.1	-11.3	95.5*	-2.6
CCOC(=O)C1(Cc2cccc(F)c2)CCN(Cc2cnc(C)s2)CC1	22.4*	-113.1	1.6	-4.2	23.7*	1.1
